In publication PMC5540273 (PLoS ONE, 2017):

Tested on: SRC
Conditions: concentration: 1 μM, replicates: in singlicate; n = 1
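Further: KINOMEscan kinase panel screen.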

Point of comparison: `Cn1cncc1-c1ccc2ncnc(Nc3ccc(OCc4ccccc4)cc3)c2c1` [GW320571], “%Inh” value 2%. Against it:
- CC(=O)Nc1nc2cnc(Nc3cc(NC(=O)c4cccc(CCC#N)c4)ccc3C)nc2s1 — higher, 18%
- Cc1nnc(-c2ccc3occ(-c4ccc(S(C)=O)cc4)c3c2)[nH]1 (stereo not shown) — higher, 9%
- Cc1ccc(NC(=O)Nc2cccc(Cl)c2)cc1-c1ccc(C(=O)Nc2ccncc2)cc1 [GSK1398468] — lower, 0%
- COc1ccc(Nc2nccc(-c3cccc(NC(=O)c4cc5cc(F)ccc5[nH]4)c3)n2)cc1 [GSK1229782] — higher, 63%
- COc1cccc(-c2cc(-c3c[nH]nc3-c3ccccn3)ccn2)c1 [GW680338] — lower, 0%
- Fc1cc(Cl)ccc1Nc1ccnc2cc(-c3ccc(CN4CCCCC4)o3)ccc12 [GW560116] — higher, 90.8%
- O=C(Nc1ccc2c(c1)OCO2)NC1CCN(c2ccnc(Nc3ccc(F)cc3)n2)C1 (stereo not shown) [GSK1379724] — lower, 0%
- O=C(Nc1ccccc1)Nc1cccc(Oc2ccc3nccn3n2)c1 — lower, 0%
- Cn1ccc2ncnc(Oc3ccc(NC(=O)Nc4ccccc4)cc3)c21 — higher, 11%
- Cc1ccc(-c2cc(-c3c[nH]nc3-c3ccccn3)ccn2)cc1 [GW684088] — lower, 0%
- O=C(O)COc1ncnc2cc(-c3ccc4[nH]ncc4c3)sc12 — lower, 0%
- C[C@@H]1CCCCN1c1cc(-c2ccc3c(N)n[nH]c3c2)nc(N)n1 [GSK2258759] — lower, 0%
- COc1cc(Nc2nccc(N3CCC(NC(=O)Nc4cc(C)ccc4C)C3)n2)cc(OC)c1OC (stereo not shown) [GSK1379762] — higher, 24%
- Nc1nc(-c2nccs2)c(-c2ccnc3ccccc23)s1 [GW693542] — lower, 0%
- Cc1cccc(-c2nc(Nc3ccc4[nH]ncc4c3)c3ccccc3n2)n1 [GW857175] — higher, 28%
- O=C1NC(=O)C(N2CCc3ccccc32)=C1c1ccccc1Cl [SB-373598] — higher, 18%
- O=C(Nc1n[nH]c2nc(-c3nccs3)c(Br)cc12)C1CC1 [SB-742251] — lower, 0%
- CCCc1ccc(S(=O)(=O)NC2CCN(c3ccnc(Nc4ccc(F)cc4)n3)C2)cc1 (stereo not shown) [GSK1379715] — higher, 48%
- Fc1cccc(COc2nnc(-c3ccc4c(c3)CCO4)o2)c1 — lower, 0%
- CS(=O)(=O)c1ccc(-c2c(-c3ncn[nH]3)sc(N3CCOCC3)c2C#N)cc1 — lower, 0%
- COc1ccc(CNC(=O)NC2CCN(c3ccnc(Nc4cc(OC)c(OC)c(OC)c4)n3)C2)cc1 (stereo not shown) [GSK1379748] — higher, 14%
- O=c1cc(N2CCOCC2)nc2n(Cc3cccc(Cl)c3Cl)ccn12 [GSK2286295] — higher, 3%
- Cc1ccccc1-n1cnc2c(N)ncnc21 [SKF-97510] — higher, 13%
- Cc1cccc(-c2nc(-c3ccc(S(C)(=O)=O)cc3)sc2-c2ccnc(NCCc3ccccc3)c2)c1 — lower, 0%
- Cc1cccc(-c2nc(C)cc(Nc3ccncc3)n2)n1 [GSK257997] — lower, 0%
- Cc1cc(-c2ccc3c(c2)CC[C@@H](N[C@@H](C)c2ccccc2)C3)cnc1N.Cl [GW412617] — higher, 4%
- Cc1ccc(NC(=O)Nc2cc(C(C)(C)C)nn2-c2ccccc2)cc1 [GSK1014915] — the same, 2%
- COc1cc2ncn(-c3cc(OCC4CCCO4)c(C(N)=O)s3)c2cc1OC (stereo not shown) [GSK204607] — lower, 0%
- COc1cccc(NC(=O)NC2CCN(c3ccnc(Nc4ccc(F)cc4)n3)C2)c1 (stereo not shown) [GSK1379721] — lower, 0%
- CC1=C(C(=O)Nc2cc3cn[nH]c3cc2F)C(c2ccc(C(F)(F)F)cc2)CC(=O)N1 (stereo not shown) [GSK429286] — lower, 0%
- COc1ccc(C2=C(Nc3cccc(C(=O)O)c3)C(=O)NC2=O)cc1 [SB-390765] — higher, 3%
- COc1cc2ncnc(Nc3ccc4nc(-c5ccccc5)[nH]c4c3)c2cc1OC.Cl [GW282450] — lower, 0%
- CN1C(=O)C(Nc2ccc(Cl)c(C(=O)O)c2)=C(c2ccc(Cl)cc2)C1=O [SB-404290] — lower, 0%
- Cl.NC(=O)c1cccc(Nc2nccc(Nc3ccc(Oc4cccc(Cl)c4)c(Cl)c3)n2)c1 [GW659008] — higher, 25%

Tested on: SRMS
Conditions: concentration: 1 μM, replicates: in singlicate; n = 1

Point of comparison: `Cc1cccc(-c2nc(C)cc(Nc3ccncc3)n2)n1` [GSK257997], “%Inh” value 0%. Against it:
- CC(=O)Nc1nc2cnc(Nc3cc(NC(=O)c4cccc(CCC#N)c4)ccc3C)nc2s1 — the same, 0%
- Cc1nnc(-c2ccc3occ(-c4ccc(S(C)=O)cc4)c3c2)[nH]1 (stereo not shown) — the same, 0%
- Cc1ccc(NC(=O)Nc2cccc(Cl)c2)cc1-c1ccc(C(=O)Nc2ccncc2)cc1 [GSK1398468] — the same, 0%
- COc1ccc(Nc2nccc(-c3cccc(NC(=O)c4cc5cc(F)ccc5[nH]4)c3)n2)cc1 [GSK1229782] — the same, 0%
- COc1cccc(-c2cc(-c3c[nH]nc3-c3ccccn3)ccn2)c1 [GW680338] — higher, 2%
- Fc1cc(Cl)ccc1Nc1ccnc2cc(-c3ccc(CN4CCCCC4)o3)ccc12 [GW560116] — the same, 0%
- O=C(Nc1ccc2c(c1)OCO2)NC1CCN(c2ccnc(Nc3ccc(F)cc3)n2)C1 (stereo not shown) [GSK1379724] — the same, 0%
- O=C(Nc1ccccc1)Nc1cccc(Oc2ccc3nccn3n2)c1 — the same, 0%
- Cn1ccc2ncnc(Oc3ccc(NC(=O)Nc4ccccc4)cc3)c21 — the same, 0%
- Cc1ccc(-c2cc(-c3c[nH]nc3-c3ccccn3)ccn2)cc1 [GW684088] — higher, 9%
- O=C(O)COc1ncnc2cc(-c3ccc4[nH]ncc4c3)sc12 — higher, 8%
- C[C@@H]1CCCCN1c1cc(-c2ccc3c(N)n[nH]c3c2)nc(N)n1 [GSK2258759] — the same, 0%
- COc1cc(Nc2nccc(N3CCC(NC(=O)Nc4cc(C)ccc4C)C3)n2)cc(OC)c1OC (stereo not shown) [GSK1379762] — the same, 0%
- Nc1nc(-c2nccs2)c(-c2ccnc3ccccc23)s1 [GW693542] — the same, 0%
- Cn1cncc1-c1ccc2ncnc(Nc3ccc(OCc4ccccc4)cc3)c2c1 [GW320571] — the same, 0%
- Cc1cccc(-c2nc(Nc3ccc4[nH]ncc4c3)c3ccccc3n2)n1 [GW857175] — higher, 25%
- O=C1NC(=O)C(N2CCc3ccccc32)=C1c1ccccc1Cl [SB-373598] — higher, 98.3%
- O=C(Nc1n[nH]c2nc(-c3nccs3)c(Br)cc12)C1CC1 [SB-742251] — the same, 0%
- CCCc1ccc(S(=O)(=O)NC2CCN(c3ccnc(Nc4ccc(F)cc4)n3)C2)cc1 (stereo not shown) [GSK1379715] — the same, 0%
- Fc1cccc(COc2nnc(-c3ccc4c(c3)CCO4)o2)c1 — higher, 5%
- CS(=O)(=O)c1ccc(-c2c(-c3ncn[nH]3)sc(N3CCOCC3)c2C#N)cc1 — the same, 0%
- COc1ccc(CNC(=O)NC2CCN(c3ccnc(Nc4cc(OC)c(OC)c(OC)c4)n3)C2)cc1 (stereo not shown) [GSK1379748] — the same, 0%
- O=c1cc(N2CCOCC2)nc2n(Cc3cccc(Cl)c3Cl)ccn12 [GSK2286295] — the same, 0%
- Cc1ccccc1-n1cnc2c(N)ncnc21 [SKF-97510] — the same, 0%
- Cc1cccc(-c2nc(-c3ccc(S(C)(=O)=O)cc3)sc2-c2ccnc(NCCc3ccccc3)c2)c1 — the same, 0%
- Cc1cc(-c2ccc3c(c2)CC[C@@H](N[C@@H](C)c2ccccc2)C3)cnc1N.Cl [GW412617] — the same, 0%
- Cc1ccc(NC(=O)Nc2cc(C(C)(C)C)nn2-c2ccccc2)cc1 [GSK1014915] — the same, 0%
- COc1cc2ncn(-c3cc(OCC4CCCO4)c(C(N)=O)s3)c2cc1OC (stereo not shown) [GSK204607] — the same, 0%
- COc1cccc(NC(=O)NC2CCN(c3ccnc(Nc4ccc(F)cc4)n3)C2)c1 (stereo not shown) [GSK1379721] — the same, 0%
- CC1=C(C(=O)Nc2cc3cn[nH]c3cc2F)C(c2ccc(C(F)(F)F)cc2)CC(=O)N1 (stereo not shown) [GSK429286] — the same, 0%
- COc1ccc(C2=C(Nc3cccc(C(=O)O)c3)C(=O)NC2=O)cc1 [SB-390765] — higher, 21%
- COc1cc2ncnc(Nc3ccc4nc(-c5ccccc5)[nH]c4c3)c2cc1OC.Cl [GW282450] — the same, 0%
- CN1C(=O)C(Nc2ccc(Cl)c(C(=O)O)c2)=C(c2ccc(Cl)cc2)C1=O [SB-404290] — higher, 19%
- Cl.NC(=O)c1cccc(Nc2nccc(Nc3ccc(Oc4cccc(Cl)c4)c(Cl)c3)n2)c1 [GW659008] — higher, 37%
